From PubChem BioAssay (NCI)
About 83,000 compounds went through this panel and 20% of them were active in at least one assay; those are over-represented in the sample as a whole.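 How to read the values: 0–100, growth inhibition (40 = 60% inhibited); 0, no net growth; -100 to 0, cell death (-40 = 40% of starting cells died; -100 = all dead).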 A number with no mark means an inactive call. Active and inactive are the calls of the source. Rule for the calls: active = growth percent below 10; inactive = the rest.

Assays:
Test in all cases: NCI-60 one-dose screen, 48 h (100 = growth as untreated, 0 = no growth, -100 = all killed)
Settings in all cases: 10 µM unless noted
NCI-H23 lung = tested on: NCI-H23 lung
NCI-H226 lung = tested on: NCI-H226 lung
NCI-H322M lung = tested on: NCI-H322M lung
HOP-62 NSCLC = tested on: HOP-62 NSCLC
NCI-H460 lung = tested on: NCI-H460 lung
HOP-92 NSCLC = tested on: HOP-92 NSCLC
NCI-H522 lung = tested on: NCI-H522 lung
A549/ATCC NSCLC = tested on: A549/ATCC NSCLC
786-0 renal = tested on: 786-0 renal
COLO 205 colon = tested on: COLO 205 colon

Work on `COc1ccc(C2C3CCc4ccccc4C3=NN2C(=O)c2cc(OC)c(OC)c(OC)c2)cc1O` (stereo not given) yielded a growth (NCI-H23 lung) of 98%, a growth (NCI-H226 lung) of 89.1% and a growth (NCI-H322M lung) of 86.2%. It also gave a growth (HOP-62 NSCLC) of 92.8%, a growth (NCI-H460 lung) of 108% and a growth (HOP-92 NSCLC) of 84.2%. The growth (NCI-H522 lung) was 81.8%, the growth (A549/ATCC NSCLC) was 102% and the growth (786-0 renal) was 106%. The growth (COLO 205 colon) was 113%.
With `Cc1ccc2cc3c(NC(=O)c4cccnc4)nn(C)c3nc2c1` the growth (NCI-H23 lung) was 90%, the growth (NCI-H226 lung) was 85.3% and the growth (NCI-H322M lung) was 89.4%. The growth (HOP-62 NSCLC) was 101%, the growth (NCI-H460 lung) was 98.2% and the growth (HOP-92 NSCLC) was 81.5%. It also gave a growth (NCI-H522 lung) of 67.1%, a growth (A549/ATCC NSCLC) of 95.7% and a growth (786-0 renal) of 98.6%. It also gave a growth (COLO 205 colon) of 85.5%.
With `COc1ccc(NC(=O)/C=C/c2ccc(Cl)c(Cl)c2)cn1` the growth (NCI-H23 lung) was 84.7%, the growth (NCI-H226 lung) was 68.3% and the growth (NCI-H322M lung) was 91.6%. It also gave a growth (HOP-62 NSCLC) of 90.1%, a growth (NCI-H460 lung) of 99% and a growth (HOP-92 NSCLC) of 87.1%. For the same compound, the growth (NCI-H522 lung) was 79.9%, the growth (A549/ATCC NSCLC) was 79.1% and the growth (786-0 renal) was 85.6%. It also gave a growth (COLO 205 colon) of 101%.
With `C/C=C(\C)C(C(=O)NC1CCCCC1)N(C(=O)C1CCc2cc(F)ccc2O1)c1ccc([N+](=O)[O-])cc1` (stereo not given) the growth (NCI-H23 lung) was 91.9%, the growth (NCI-H226 lung) was 72.5% and the growth (NCI-H322M lung) was 92.8%. The growth (HOP-62 NSCLC) was 87.3%, the growth (NCI-H460 lung) was 82.5% and the growth (HOP-92 NSCLC) was 92.6%. For the same compound, the growth (NCI-H522 lung) was 81.9%, the growth (A549/ATCC NSCLC) was 79.1% and the growth (786-0 renal) was 90.1%. For the same compound, the growth (COLO 205 colon) was 98.7%.
Compound `COc1cc2nccc(Oc3ccc(NC(=O)C4(C(=O)Nc5ccc(F)cc5)CC4)cc3)c2cc1O` has a growth (NCI-H23 lung) of 57.4%, a growth (NCI-H226 lung) of 67.1% and a growth (NCI-H322M lung) of 87.7%. For the same compound, the growth (HOP-62 NSCLC) was 57.6%, the growth (NCI-H460 lung) was 48.1% and the growth (HOP-92 NSCLC) was 33.4%. The growth (NCI-H522 lung) was 68%, the growth (A549/ATCC NSCLC) was 56.4% and the growth (786-0 renal) was 96.2%. The growth (COLO 205 colon) was 91%.
Work on `CC(=O)c1ccc(-n2c(-c3cc(-c4ccsc4)n[nH]3)n[nH]c2=S)cc1` yielded a growth (NCI-H23 lung) of 102%, a growth (NCI-H226 lung) of 99.6% and a growth (NCI-H322M lung) of 101%. It also gave a growth (HOP-62 NSCLC) of 112%, a growth (NCI-H460 lung) of 105% and a growth (HOP-92 NSCLC) of 89.9%. It also gave a growth (NCI-H522 lung) of 82.6%, a growth (A549/ATCC NSCLC) of 98.3% and a growth (786-0 renal) of 101%. The growth (COLO 205 colon) was 117%.
With `F` the growth (NCI-H23 lung) was 41.1% [6.87 mM], the growth (NCI-H226 lung) was 90.6% [6.87 mM] and the growth (NCI-H322M lung) was 46.4% [6.87 mM]. The growth (HOP-62 NSCLC) was 10.7% [6.87 mM], the growth (NCI-H460 lung) was 45.1% [6.87 mM] and the growth (HOP-92 NSCLC) was -5.03% [6.87 mM] (active). For the same compound, the growth (NCI-H522 lung) was 56.8% [6.87 mM], the growth (A549/ATCC NSCLC) was 18% [6.87 mM] and the growth (786-0 renal) was -1.01% [6.87 mM] (active). It also gave a growth (COLO 205 colon) of 40.3% [6.87 mM].
`N#Cc1c(NN)n(C2OC(CO)C(O)C2O)c2ncnc(N)c12` (stereo not given) was tested, and the growth (NCI-H23 lung) was 2.93% (active), the growth (NCI-H226 lung) was 25.7% and the growth (NCI-H322M lung) was -19.8% (active). The growth (HOP-62 NSCLC) was -0.156% (active), the growth (NCI-H460 lung) was -13.4% (active) and the growth (HOP-92 NSCLC) was -18.9% (active). For the same compound, the growth (NCI-H522 lung) was -57% (active), the growth (A549/ATCC NSCLC) was 6.43% (active) and the growth (786-0 renal) was 26.1%. For the same compound, the growth (COLO 205 colon) was -32.7% (active).
Compound `COC(=O)c1cc(Cl)cc([N+](=O)[O-])c1O` has a growth (NCI-H23 lung) of 111%, a growth (NCI-H226 lung) of 97.9% and a growth (NCI-H322M lung) of 115%. For the same compound, the growth (HOP-62 NSCLC) was 104%, the growth (NCI-H460 lung) was 116% and the growth (HOP-92 NSCLC) was 83.8%. It also gave a growth (NCI-H522 lung) of 99.5%, a growth (A549/ATCC NSCLC) of 105% and a growth (786-0 renal) of 108%. It also gave a growth (COLO 205 colon) of 115%.
For `O=C(Nc1cccc(Cl)c1)Nc1cc(C(F)(F)F)ccc1Cl`, the growth (NCI-H23 lung) was -12.3% (active), the growth (NCI-H226 lung) was 20.8% and the growth (NCI-H322M lung) was 30.8%. The growth (HOP-62 NSCLC) was 41.3%, the growth (NCI-H460 lung) was -34.6% (active) and the growth (HOP-92 NSCLC) was -20.3% (active). For the same compound, the growth (NCI-H522 lung) was -26.9% (active), the growth (A549/ATCC NSCLC) was 11.3% and the growth (786-0 renal) was 8.47% (active). For the same compound, the growth (COLO 205 colon) was -28.2% (active).
In the case of `O=C(C(Br)C(Br)c1ccccc1)C(Br)C(Br)c1ccccc1` (stereo not given), the growth (NCI-H23 lung) is reported as 8.99% (active), the growth (NCI-H226 lung) is reported as -36.5% (active) and the growth (NCI-H322M lung) is reported as 84.2%. For the same compound, the growth (HOP-62 NSCLC) was 3.69% (active), the growth (NCI-H460 lung) was 64% and the growth (HOP-92 NSCLC) was -60.7% (active). The growth (NCI-H522 lung) was -90.6% (active), the growth (A549/ATCC NSCLC) was 29.4% and the growth (786-0 renal) was -62.7% (active). For the same compound, the growth (COLO 205 colon) was -47.8% (active).
In the case of `CN1CCN(c2ccc(N3Cc4ccccc4OC4=C3C(=O)c3c(O)ccc(O)c3C4=O)cn2)CC1`, the growth (NCI-H23 lung) is reported as -23.2% (active), the growth (NCI-H226 lung) is reported as 35.2% and the growth (NCI-H322M lung) is reported as 4.57% (active). For the same compound, the growth (HOP-62 NSCLC) was 1.99% (active), the growth (NCI-H460 lung) was -22.4% (active) and the growth (HOP-92 NSCLC) was -58.7% (active). For the same compound, the growth (NCI-H522 lung) was -53.3% (active), the growth (A549/ATCC NSCLC) was -4.29% (active) and the growth (786-0 renal) was -77.4% (active). The growth (COLO 205 colon) was -77.1% (active).
Work on `C=CCn1c(SCC(=O)Nc2ccc(C(=O)/C=C/c3ccc(Cl)cc3)cc2)nnc1-c1ccc(Cl)cc1` yielded a growth (NCI-H23 lung) of 82.8%, a growth (NCI-H226 lung) of 83.1% and a growth (NCI-H322M lung) of 110%. For the same compound, the growth (HOP-62 NSCLC) was 78.2%, the growth (NCI-H460 lung) was 99.5% and the growth (HOP-92 NSCLC) was 91%. The growth (NCI-H522 lung) was 68.4%, the growth (A549/ATCC NSCLC) was 73.8% and the growth (786-0 renal) was 93.9%. It also gave a growth (COLO 205 colon) of 98.3%.
With `CCCCNCCC(O)c1cc2ccc(C(F)(F)F)cc2c2cc(C(F)(F)F)ccc12` (stereo not given) the growth (NCI-H23 lung) was -75.3% (active), the growth (NCI-H226 lung) was -70.7% (active) and the growth (NCI-H322M lung) was -37.6% (active). For the same compound, the growth (HOP-62 NSCLC) was -91.3% (active), the growth (NCI-H460 lung) was -74.5% (active) and the growth (HOP-92 NSCLC) was -80.6% (active). For the same compound, the growth (NCI-H522 lung) was -83% (active), the growth (A549/ATCC NSCLC) was -87.5% (active) and the growth (786-0 renal) was -85.3% (active). The growth (COLO 205 colon) was -88.6% (active).
Compound `Fc1ccc(-c2nnc(N3CCOCC3)c3ccccc23)cc1` has a growth (NCI-H23 lung) of 111%, a growth (NCI-H226 lung) of 97.2% and a growth (NCI-H322M lung) of 94.2%. The growth (HOP-62 NSCLC) was 97.1%, the growth (NCI-H460 lung) was 103% and the growth (HOP-92 NSCLC) was 103%. The growth (NCI-H522 lung) was 101%, the growth (A549/ATCC NSCLC) was 102% and the growth (786-0 renal) was 105%. For the same compound, the growth (COLO 205 colon) was 89.6%.
